# Measured values taken from PubChem BioAssay (NCATS).
# Inconclusive results are not listed. Where a call stands in place of a potency, no number is given. Activity calls are given as the source filed them. Calls come from the whole dose curve; as a rule, active = well fitted inhibition curve with a large enough effect; inconclusive = small, poorly fitted or top-dose-only effect; inactive = flat fitted curve, though single readings scatter.
# Tests used:
# Experiment in all cases: qHTS profiling for inhibitors of Plasmodium falciparum proliferation (AID 504749); note: nearly all actives have a fitted effect of over 60% in size
# Conditions in all cases: P. falciparum in erythrocytes, SYBR Green DNA, 72 h; series mostly up to 28.7 µM
# [1] = tested on: DIV30
# In short: (§1)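 Infected RBCs, 0.3% parasitemia/2.5% Hct final; cpd 72 h, 37 C, 5% CO2; lysis buffer with saponin/triton/SYBR Green I, o/n RT dark; FI 485/535; norm. to artemisinin (0.29 uM) and DMSO.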
# [2] = tested on: Dd2
# In short: as §1
# [3] = tested on: FAB9
# In short: as §1
# [4] = tested on: GB4
# In short: as §1
# [5] = tested on: JCK
# In short: as §1
# [6] = tested on: N140
# In short: as §1
# [7] = tested on: P94_40
# In short: as §1
# [8] = tested on: PAD
# In short: as §1
# [9] = tested on: PC15
# In short: as §1
# [10] = tested on: PC26
# In short: as §1
# [11] = tested on: PC49
# In short: as §1
# [12] = tested on: SC27B
# In short: as §1
# [13] = tested on: TAB109
# In short: as §1
# [14] = tested on: TAB113
# In short: as §1
# [15] = tested on: TAB165
# In short: as §1
# [16] = tested on: W2
# In short: as §1
# [17] = tested on: ECU
# In short: as §1
# [18] = tested on: HB3
# In short: as §1
# [19] = tested on: ICS
# In short: as §1
# [20] = tested on: P93_24
# In short: as §1
# Potency is the fitted concentration of half-maximal effect.
SMILES,Potency [1],Potency [2],Potency [3],Potency [4],Potency [5],Potency [6],Potency [7],Potency [8],Potency [9],Potency [10],Potency [11],Potency [12],Potency [13],Potency [14],Potency [15],Potency [16],Potency [17],Potency [18],Potency [19],Potency [20]
C(=C\c1ccncc1)/c1ccccc1,inactive,inactive,inactive,inactive,inactive,inactive,inactive,inactive,inactive,inactive,inactive,inactive,inactive,inactive,inactive,inactive,,,,
COc1ccc(-c2noc(CC(=O)O)c2-c2ccc(OC)cc2)cc1,inactive,inactive,inactive,,inactive,inactive,inactive,inactive,inactive,inactive,inactive,inactive,inactive,inactive,inactive,inactive,inactive,inactive,inactive,inactive
CC/C=C\C/C=C\C/C=C\C/C=C\C/C=C\C/C=C\CCC(=O)O,inactive,inactive,inactive,inactive,inactive,inactive,inactive,inactive,inactive,inactive,inactive,inactive,inactive,inactive,inactive,,,inactive,12.6 µM (active),inactive
CN(C)CCCSc1ccccc1NC(=O)/C=C/c1ccccc1,inactive,,inactive,,inactive,inactive,inactive,inactive,inactive,inactive,inactive,inactive,,inactive,inactive,6.01 µM (active),inactive,inactive,inactive,inactive
CCC(=O)c1ccc2c(c1)N(CCCN1CCN(CCO)CC1)c1ccccc1S2,13.5 µM (active),5.62 µM (active),,9.53 µM (active),inactive,8.91 µM (active),10 µM (active),8.91 µM (active),7.08 µM (active),7.57 µM (active),10 µM (active),,,,10 µM (active),5.36 µM (active),8.91 µM (active),7.94 µM (active),5.01 µM (active),8.91 µM (active)
CCN(CC)CCC(=O)N1c2ccccc2Sc2ccc(C(F)(F)F)cc21,,,inactive,,inactive,inactive,inactive,inactive,,,inactive,inactive,,inactive,inactive,5.36 µM (active),inactive,inactive,,
N#Cc1ccc2c(c1)N(CCCN1CCC(O)CC1)c1ccccc1S2,,5.01 µM (active),inactive,,inactive,12.6 µM (active),,,,,inactive,,,,,4.26 µM (active),inactive,inactive,,
CC(C)NCC(O)COc1ccccc1-n1cccc1 (stereo unspecified),inactive,,inactive,,inactive,inactive,inactive,inactive,,inactive,inactive,inactive,,inactive,inactive,,inactive,inactive,,inactive
CC(CN(C)C)CN1c2ccccc2Sc2ccc(C(F)(F)F)cc21 (stereo unspecified),,3.55 µM (active),inactive,,,11.2 µM (active),5.01 µM (active),,,,,,,,12.6 µM (active),0.426 µM (active),,,10 µM (active),10 µM (active)
CN(C)CCC=C1c2ccccc2C(C)(C)c2ccccc21,,,inactive,13.5 µM (active),inactive,,,,,,inactive,inactive,,,,3.38 µM (active),,inactive,7.94 µM (active),
O=P(O)(O)OP(=O)(O)O,,inactive,inactive,,,8.91 µM (active),,,inactive,,inactive,,inactive,,,13.5 µM (active),inactive,inactive,,inactive
